Measurements as given in PubChem BioAssay.
Calls of active or inactive are those of the source.

What was measured:
[1] = target: Albumin (Bos taurus) (UniProt P02769); assay: bovine serum albumin binders on microarray, profiling panel, artefact control for SMM control protein annotation, biochemical, small-molecule microarray, Alexa647 label, 635/667 nm fluorescence (AID 1118); conditions: BSA-A647 binding, fluorescence 635 nm, higher = more signal;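 note: score merges 667 nm emission intensity and signal-to-noise per printed compound spot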
[2] = small-molecule microarray binders of probe aXIP, primary screen, biochemical, NeuroSMM set, 635/667 nm fluorescence (AID 1119); conditions: higher = more signal, called active from +8 up or from −8 down;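 note: probe is the protein aXip251-270 applied at 1 µg/mL to compound-printed slides; binding of probe to printed compounds measured as 667 nm fluorescence plus signal to noise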
[3] = small-molecule binders of probe aNOTCH3, primary screen, biochemical, small-molecule microarray, 635/667 nm fluorescence (AID 1120); conditions: higher = more signal;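 note: probe is a biotin-tagged antibody raised against NOTCH3 rather than NOTCH3 protein; score merges spot fluorescence near 667 nm with spot signal to noise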
[4] = small-molecule binders of probe aNOTCH2, primary screen, biochemical, small-molecule microarray, 635/667 nm fluorescence (AID 1121); conditions: higher = more signal;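 note: score merges feature fluorescence read at 667 nm with its signal to noise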
[5] = target: Carbonic anhydrase 2 (Homo sapiens) (UniProt P00918); assay: CAII small-molecule binders, profiling panel, biochemical, small-molecule microarray, Alexa647-labelled CAII (AID 1122); conditions: CAII-A647 binding fluorescence, higher = more signal
[6] = COS7 lysate on small-molecule microarray, probe aHis, 635 nm (AID 1123); conditions: COS7 cell lysate, fluorescence, higher = more signal;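 note: z-score combines 667nm fluorescence intensity with signal-to-noise per printed compound spot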
[7] = compound binding in COS7 lysate, probe aLAP1, primary screen, cell lysate, small-molecule microarray (AID 1124); conditions: probe aLAP1, fluorescence, higher = more signal;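 note: lysate comes from COS7 cells expressing LAP1 and is applied at 0.3 µg/mL; score merges spot fluorescence near 667 nm with signal-to-noise over triplicate slides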
[8] = tested on: Sam68 (KHDRBS1); assay: Sam68 small-molecule binders, primary screen, biochemical, small-molecule microarray, 635 nm fluorescence (AID 1125); conditions: small-molecule microarray binding, higher = more signal;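 note: score merges 667 nm channel intensity with signal to noise over triplicate slides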
[9] = tested on: Chordin-like protein 2 (CHRDL2); assay: CHRDL2 small-molecule binders, primary screen, biochemical, small-molecule microarray, 635 nm fluorescence (AID 1126); conditions: small-molecule microarray binding, fluorescence 635 nm; higher = more signal;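 note: printed compound slides probed with Chrdl2 protein at 4 µg/mL for 1 h at 4 C; score merges 667 nm emission intensity with signal to noise over three replicate slides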
[10] = target: Concanavalin-A (Canavalia ensiformis) (UniProt P02866); assay: ConA small-molecule binders, primary screen, artefact control for SMM control protein annotation, biochemical, small-molecule microarray, Alexa647 label, 635 nm (AID 1127); conditions: ConA-A647 binding fluorescence, higher = more signal;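 note: z combines 667 nm emission intensity with signal-to-noise across three replicate slides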
[11] = anti-His antibody binders, primary screen, artefact control for SMM control protein annotation, biochemical, small-molecule microarray, 635 nm fluorescence (AID 1128); conditions: anti-His Alexa647 antibody binding, higher = more signal;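 note: score merges feature fluorescence with signal-to-noise for each printed compound spot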
[12] = tested on: Human papillomavirus type 1a E7 protein (residues 1-88); assay: HPV1a E7 small-molecule binders, primary screen, biochemical, small-molecule microarray, residues 1-88, 635 nm (AID 1129); conditions: small-molecule microarray binding, fluorescence 635 nm; higher = more signal
[13] = target: Focal adhesion kinase 1 (Homo sapiens) (UniProt Q05397); assay: small-molecule microarray binders of FAK, primary screen, biochemical, 635/667 nm fluorescence, BSA, DTT (AID 1130); conditions: PTK2 binding, 635 nm fluorescence, higher = more signal;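 note: composite of spot emission at 667 nm and signal to noise over triplicate slides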
[14] = tested on: Fibrinogen (Alexa647-labelled); assay: fibrinogen binders on compound microarrays, profiling panel, artefact control for SMM control-protein annotation, biochemical, small-molecule microarray, 635/667 nm fluorescence (AID 1131); conditions: fibrinogen-A647 binding fluorescence, higher = more signal;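 note: z-score merges 667 nm fluorescence with per-spot signal-to-noise over triplicate slides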
[15] = target: Follistatin (Homo sapiens) (UniProt P19883); assay: follistatin binders on small-molecule microarrays, primary screen, biochemical, small-molecule microarray, 635/667 nm fluorescence (AID 1132); conditions: FST binding, 635 nm fluorescence, higher = more signal
[16] = target: Fibroblast growth factor 2 (Homo sapiens) (UniProt P09038); assay: FGF2 binders on small-molecule microarrays, primary screen, biochemical, small-molecule microarray, 635/667 nm fluorescence (AID 1133); conditions: small-molecule microarray binding, FGF2, fluorescence 635/667; higher = more signal
[17] = mitochondrial membrane potential change in A549 cells, profiling panel, cell-based, JC-1 fluorescence, basal, 24 h, 100 nL (AID 1138); conditions: higher = more signal;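 note: A549 lung adenocarcinoma cells under basal conditions with no added stimulus; test concentration not given here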
[18] = tested on: Lefty1; assay: Lefty1 binders on small-molecule microarrays, primary screen, biochemical, small-molecule microarray, 635/667 nm fluorescence (AID 1139); conditions: small-molecule microarray binding, fluorescence 635/667; higher = more signal
[19] = tested on: wheat germ agglutinin (Triticum aestivum), Alexa647-labelled; assay: wheat germ agglutinin binders on compound microarrays, profiling panel, artefact control for SMM control-protein annotation, biochemical, small-molecule microarray, 635/667 nm fluorescence (AID 1140); conditions: WGA-A647 binding, 635 nm fluorescence, higher = more signal;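 note: score merges 667 nm feature emission with signal to noise over triplicate slides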
[20] = target: Luciferin 4-monooxygenase (Photinus pyralis) (UniProt P08659); assay: firefly luciferase enzyme inhibitors, primary screen, biochemical, luminescence, purified enzyme, 2006 set (AID 1141); conditions: SteadyGlo luminescence, 30 min, higher = more signal, called active from +8 up or from −8 down;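 note: cell-free assay with purified firefly luciferase at 100 ng per well in PBS; test concentration not given here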
Sequence of Luciferin 4-monooxygenase (Photinus pyralis) (P08659 whole entry, looked up): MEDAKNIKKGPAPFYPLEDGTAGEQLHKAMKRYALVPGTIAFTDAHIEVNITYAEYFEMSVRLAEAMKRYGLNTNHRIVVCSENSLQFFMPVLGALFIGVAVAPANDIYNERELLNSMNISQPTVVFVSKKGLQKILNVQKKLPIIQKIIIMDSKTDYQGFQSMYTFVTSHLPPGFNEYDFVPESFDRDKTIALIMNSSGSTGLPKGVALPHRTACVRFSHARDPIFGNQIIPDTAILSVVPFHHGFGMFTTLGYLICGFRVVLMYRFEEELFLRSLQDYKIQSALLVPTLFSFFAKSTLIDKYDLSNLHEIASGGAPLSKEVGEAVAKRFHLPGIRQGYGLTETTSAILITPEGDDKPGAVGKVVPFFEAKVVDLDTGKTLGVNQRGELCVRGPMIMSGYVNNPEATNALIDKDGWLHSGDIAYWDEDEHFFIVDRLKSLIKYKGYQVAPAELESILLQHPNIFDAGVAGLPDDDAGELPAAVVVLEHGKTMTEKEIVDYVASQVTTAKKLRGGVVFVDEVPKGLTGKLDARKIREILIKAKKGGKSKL

Sequence of Fibroblast growth factor 2 (Homo sapiens) (P09038 whole entry, looked up): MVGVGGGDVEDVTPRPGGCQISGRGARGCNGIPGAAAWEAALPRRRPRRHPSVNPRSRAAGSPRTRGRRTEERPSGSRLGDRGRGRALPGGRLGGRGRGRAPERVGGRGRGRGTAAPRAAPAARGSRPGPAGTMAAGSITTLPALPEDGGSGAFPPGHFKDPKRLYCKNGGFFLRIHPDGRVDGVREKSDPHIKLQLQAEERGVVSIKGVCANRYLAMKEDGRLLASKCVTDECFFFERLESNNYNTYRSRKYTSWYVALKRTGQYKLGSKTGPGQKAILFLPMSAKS
Sequence of Albumin (Bos taurus) (P02769 whole entry, looked up): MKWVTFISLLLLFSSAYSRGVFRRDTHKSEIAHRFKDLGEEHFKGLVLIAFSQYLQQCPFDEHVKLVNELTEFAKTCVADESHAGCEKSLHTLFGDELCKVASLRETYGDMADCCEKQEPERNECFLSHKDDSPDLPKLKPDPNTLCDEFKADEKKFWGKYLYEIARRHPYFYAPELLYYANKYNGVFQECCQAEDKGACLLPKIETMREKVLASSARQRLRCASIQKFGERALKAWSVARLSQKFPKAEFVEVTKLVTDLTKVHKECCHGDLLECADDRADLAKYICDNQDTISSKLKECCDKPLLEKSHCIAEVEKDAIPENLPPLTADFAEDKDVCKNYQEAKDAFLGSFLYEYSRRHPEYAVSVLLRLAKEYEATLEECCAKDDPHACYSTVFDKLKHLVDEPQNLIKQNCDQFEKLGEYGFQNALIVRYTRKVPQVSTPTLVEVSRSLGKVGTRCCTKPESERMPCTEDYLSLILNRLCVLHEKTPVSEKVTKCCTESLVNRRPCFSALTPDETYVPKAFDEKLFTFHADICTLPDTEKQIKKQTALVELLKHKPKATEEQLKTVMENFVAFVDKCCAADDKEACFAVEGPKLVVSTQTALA
Sequence of Follistatin (Homo sapiens) (P19883 whole entry, looked up): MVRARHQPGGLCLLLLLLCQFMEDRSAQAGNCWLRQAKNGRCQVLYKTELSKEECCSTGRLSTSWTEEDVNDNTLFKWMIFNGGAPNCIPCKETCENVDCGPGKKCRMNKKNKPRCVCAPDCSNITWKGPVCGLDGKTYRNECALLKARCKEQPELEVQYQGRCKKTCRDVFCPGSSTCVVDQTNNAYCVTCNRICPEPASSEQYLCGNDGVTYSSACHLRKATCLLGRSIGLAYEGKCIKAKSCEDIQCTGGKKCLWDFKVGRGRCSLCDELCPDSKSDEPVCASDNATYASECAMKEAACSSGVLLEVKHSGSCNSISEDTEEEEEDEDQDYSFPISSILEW
Sequence of Focal adhesion kinase 1 (Homo sapiens) (Q05397 whole entry, looked up): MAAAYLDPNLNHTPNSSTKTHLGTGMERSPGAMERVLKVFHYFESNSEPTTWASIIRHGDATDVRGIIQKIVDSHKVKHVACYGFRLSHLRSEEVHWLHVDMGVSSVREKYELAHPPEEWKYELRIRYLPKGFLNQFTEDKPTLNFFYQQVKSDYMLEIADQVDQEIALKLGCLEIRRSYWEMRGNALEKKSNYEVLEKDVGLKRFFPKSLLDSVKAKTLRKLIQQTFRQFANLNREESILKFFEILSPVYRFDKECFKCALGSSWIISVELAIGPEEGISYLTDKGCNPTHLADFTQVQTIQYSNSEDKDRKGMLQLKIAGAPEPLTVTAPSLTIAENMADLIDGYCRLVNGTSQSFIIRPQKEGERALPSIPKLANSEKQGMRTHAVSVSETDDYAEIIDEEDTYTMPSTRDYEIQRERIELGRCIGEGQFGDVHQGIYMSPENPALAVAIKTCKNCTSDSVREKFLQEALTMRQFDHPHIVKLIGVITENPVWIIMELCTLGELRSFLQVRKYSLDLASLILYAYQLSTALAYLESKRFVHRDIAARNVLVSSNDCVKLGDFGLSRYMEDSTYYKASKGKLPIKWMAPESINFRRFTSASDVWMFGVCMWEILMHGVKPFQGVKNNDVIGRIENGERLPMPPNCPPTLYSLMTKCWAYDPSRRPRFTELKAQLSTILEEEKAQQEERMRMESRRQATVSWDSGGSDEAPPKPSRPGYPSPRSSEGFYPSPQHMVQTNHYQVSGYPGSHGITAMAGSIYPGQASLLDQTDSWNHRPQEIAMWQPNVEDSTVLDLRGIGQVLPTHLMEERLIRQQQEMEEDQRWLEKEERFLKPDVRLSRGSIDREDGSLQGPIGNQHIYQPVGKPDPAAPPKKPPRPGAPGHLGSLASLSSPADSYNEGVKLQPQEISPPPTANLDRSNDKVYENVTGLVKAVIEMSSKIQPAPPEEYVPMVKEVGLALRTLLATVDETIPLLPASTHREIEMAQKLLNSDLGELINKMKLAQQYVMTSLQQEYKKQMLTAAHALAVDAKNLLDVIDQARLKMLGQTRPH
Sequence of Concanavalin-A (Canavalia ensiformis) (P02866 whole entry, looked up): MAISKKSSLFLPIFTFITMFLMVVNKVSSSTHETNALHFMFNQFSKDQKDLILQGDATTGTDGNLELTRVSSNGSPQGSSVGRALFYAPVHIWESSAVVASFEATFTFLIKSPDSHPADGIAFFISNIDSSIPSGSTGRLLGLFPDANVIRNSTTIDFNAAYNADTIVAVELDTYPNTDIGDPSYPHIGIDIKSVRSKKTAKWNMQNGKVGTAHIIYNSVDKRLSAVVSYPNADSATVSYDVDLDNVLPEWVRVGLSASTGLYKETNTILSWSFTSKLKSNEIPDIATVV

SMILES	composite z-score [1]	composite Z-score [2]	composite z-score [3]	composite z-score [4]	composite z-score [5]	composite z-score [6]	composite z-score [7]	composite z-score [8]	composite z-score [9]	composite z-score [10]	composite z-score [11]	composite z-score [12]	composite z-score [13]	composite z-score [14]	composite z-score [15]	composite z-score [16]	z-score [17]	composite z-score [18]	composite z-score [19]	z-score [20]
CC(C)(C)N1C(=O)[C@H]2[C@H]3[C@H](O)[C@H](O)CC(=NNC(=O)OCc4ccccc4)[C@H]3CC[C@H]2C1=O	-0.316	0.175 (inactive)	-0.0071	-0.075	0.158	0.447	-0.0026	1.1	0.303	0.275	0.758	0.848	0.0507	1.03	0.963	0.491	-1.08	1.43	0.525	0.944 (inactive)
COc1ccc(COC(=O)NN=C2C[C@@H](O)[C@@H](O)[C@@H]3[C@@H]4C(=O)N(C5CCCCC5)C(=O)[C@@H]4CC[C@@H]23)cc1	0.157	-0.218 (inactive)	0.289	-0.0256	-0.143	0.0678	-0.253	-0.0188	-0.108	-0.35	0.123	-0.0517	0.0581	0.0695	-0.148	-0.373	0.847	-0.371	0.401	0.0242 (inactive)
COc1ccc(OC[C@H]2CN3[C@@H](CC[C@@H](C)[C@@H]3c3ccc(Br)cc3)C(=O)O2)cc1	0.197	0.281 (inactive)	-0.25	-0.13	-0.657	-0.239	0.254	0.592	0.464	0.297	0.0994	-0.023	-0.305	-0.0163	0.385	0.042	-0.124	0.664	-0.108	-1.55 (inactive)
CC(=O)OC[C@H]1O[C@@H](ON=C(C)CCN2CCCCc3nc(C)c(C)cc32)[C@H](OC(C)=O)[C@@H](OC(C)=O)[C@@H]1OC(C)=O	0.536	-0.288 (inactive)	0.0282	-0.115	0.163	0.773	-0.0796	1.29	1.27	0.289	0.914	0.329	-0.0665	0.736	0.89	1.14	-0.66	1.17	0.162	0.949 (inactive)
O=C1[C@H]2[C@H]3[C@H](O)[C@H](O)CC(=NOC[C@@H](O)COCc4ccco4)[C@@H]3CC[C@H]2C(=O)N1c1cccc(Oc2ccccc2)c1	-0.407	-0.352 (inactive)	-0.147	-0.22	-0.0803	-0.704	-0.0713	-1.43	0.381	0.391	-1.01	-0.964	-0.535	-0.535	0.942	0.285	-0.268	0.0743	0.196	0.921 (inactive)
CC(=O)OC[C@H]1O[C@H](CC=NO[C@H](C)c2cn([C@@H]3COC[C@H]3O)nn2)C=C[C@@H]1OC(C)=O	0.834	0.195 (inactive)	-0.182	-0.153	-0.0556	-0.426	-0.16	-0.378	0.85	-0.152	0.606	0.179	-0.0621	0.897	0.356	0.396	-0.17	0.42	-0.0712	-0.63 (inactive)
CC(C)CN1CCc2nc(-c3ccccc3)c3c(c2C1)CO[C@@H](C)C3	0.729	-0.548 (inactive)	0.0636	0.0341	0.465	0.798	0.0322	1.29	0.53	1.11	0.454	1.16	0.741	0.756	0.785	0.525	0.0232	0.923	0.963	-0.628 (inactive)
COC(=O)CC=C[C@@H](C)[C@@H](C=NOC(C)CN1CCCc2nc(C)c(C)cc21)NS(=O)(=O)c1ccc(C)cc1 (stereo not given in full)	-0.515	0.964 (inactive)	0.033	0.0098	-0.19	0.726	0.416	1.14	0.641	0.0308	2.64	0.549	0.299	0.451	0.789	0.533	0.835	0.765	0.11	0.679 (inactive)
O=C1[C@H]2[C@H]3[C@H](O)[C@H](O)CC(=NO[C@@H]4O[C@H](CO)[C@@H](O)[C@H](O)[C@H]4O)[C@@H]3CC[C@H]2C(=O)N1C[C@@H]1CCCO1	0.587	-0.258 (inactive)	-0.243	-0.131	0.212	0.146	-0.136	1.1	0.183	0.51	0.142	1.15	0.142	0.907	0.396	0.4	-1.08	0.649	0.326	0.954 (inactive)
Cc1ccc2[nH]c3nc(CCCn4ccnc4-c4ccccc4)nnc3c2c1	0.414	-0.375 (inactive)	0.079	-0.176	0.465	0.656	0.0559	1.05	0.763	1.1	0.663	1.08	0.0863	0.826	0.757	1.19	0.524	0.802	0.676	0.36 (inactive)
CC(=O)OC[C@H]1O[C@H](CCON=C(C)C)C=C[C@@H]1OC(C)=O	0.123	-0.0706 (inactive)	-0.0362	-0.0651	-0.177	-0.308	-0.0375	-0.406	0.445	0.186	1.56	-0.33	0.115	0.0586	0.521	0.247	0.0315	0.377	-0.178	0.654 (inactive)
